Measurements reported in PubChem BioAssay.
“And” between values parts separate entries of the source, which are not always exact repeats. Equal entries are not always repeated.

What was measured:
[1] = test system: Botulinum neurotoxin type F light chain protease (Clostridium botulinum); experiment: Clostridium botulinum type F light chain protease inhibitors, microsphere substrate cleavage, validation (AID 588459); conditions: multiplex microsphere protease substrate cleavage assay, flow cytometry; at 10 µM; hits give high values
[2] = target: Botulinum neurotoxin type A (Clostridium botulinum) (UniProt P0DPI0); experiment: BoNT/A light chain protease inhibitors, biochemical, multiplex microsphere flow cytometry, validation set (AID 588460); conditions: at 10 µM, hits give high values
[3] = target: Lethal factor (Bacillus anthracis) (UniProt P15917); experiment: Bacillus anthracis lethal factor inhibition, microsphere flow cytometry protease assay, validation at 10 µM (AID 588461); conditions: multiplex microsphere protease cleavage assay, hits give high values

Measured: inhibition

Cc1ccc(N2C(=O)c3ccccc3C2=O)cc1C
inactive: [1] -0.3% | [2] 0.5% | [3] -0.8%

COC(=O)c1ccc(COc2ccc3c(C)c(C)c(=O)oc3c2C)o1
inactive: [1] 1.9% | [2] -0.8% | [3] 0.2%

Cc1ccc2c(c1)C(O)(c1c(C)[nH]c3ccccc13)C(=O)N2 (stereo unspecified)
inactive: [1] -4.4% | [2] -1.6% | [3] -10%

COc1cccc(CC(=O)NCC2COc3ccccc3O2)c1OC (stereo unspecified)
inactive: [1] -2.4% | [2] 0.4% | [3] 0.6%

O=C(O)C1[C@H]2C(=O)N(C3CCCC3)C[C@]23C=C[C@H]1O3 (stereo partly specified)
inactive: [1] 6.7% | [2] 1.3% | [3] 5.6%

CCOC(=O)C1=C(C)NC(C)=C(C(=O)OC)C1c1cccc([N+](=O)[O-])c1 (stereo unspecified)
inactive: [1] -1.6% | [2] 0.4% | [3] -10%

CC1(C)CC(=O)C(C(=O)CCCCC(=O)C2C(=O)CC(C)(C)CC2=O)C(=O)C1
inactive: [1] 1.2% | [2] 0.8% | [3] -5.7%

COc1cc(-c2nnc(-c3cccs3)o2)cc(OC)c1OC
inactive: [1] 1.3% | [2] 1.7% | [3] 4.3%

O=C(c1ccc(F)cc1)[C@@H]1[C@@H](C(=O)c2ccccc2)[C@@]2(C(=O)Nc3ccccc32)[C@H]2c3ccccc3C=CN12
inactive: [1] 4.8% | [2] 0.3% | [3] -3.6%

CC[C@]1(O)C[C@@H]2CN(CCc3c([nH]c4ccccc34)[C@@](C(=O)OC)(c3cc4c(cc3OC)N(C)[C@H]3[C@@](O)(C(=O)OC)[C@H](OC(C)=O)[C@]5(CC)C=CCN6CC[C@]43[C@@H]65)C2)C1
inactive: [1] 16.1% | [2] 3.4% | [3] -0.3%

CCOc1ccc(C(=O)Nc2ccc(N3CCN(C(C)=O)CC3)cc2)cc1[N+](=O)[O-]
inactive: [1] 1.6% | [2] 0% | [3] 0.9%

CCCc1cc(C(N)=S)ccn1
inactive: [1] 1.8% | [2] 1.2% | [3] -7.7%

Oc1ccc(/C=C/c2cc(O)cc(O)c2)cc1
inactive: [1] -6.7% | [2] -2.2% | [3] 3.7%

CC(=O)Oc1ccc2occ(/C=N/c3cc(=O)[nH]c(=S)[nH]3)c(=O)c2c1
inactive: [1] 2% | [2] 0.7% | [3] -4.2%

Fc1ccc(NC(=S)Nc2ccccc2Cl)cc1
inactive: [1] 1.8% | [2] -0.7% | [3] -3.5%

CCOC(=O)c1ccc(N2C(=O)C(CC(N)=O)N(CCc3ccc(OC)c(OC)c3)C2=S)cc1 (stereo unspecified)
inactive: [1] 2% | [2] 1.1% | [3] -0.3%

CCOC(=O)C1=C(C)N[C@@]2(O)c3ccccc3C(=O)[C@@]12O
inactive: [1] 2.4% | [2] 0.5% | [3] -1.2%

CC(NCCC(c1ccccc1)c1ccccc1)c1ccccc1 (stereo unspecified)
inactive: [1] -5.9% | [2] -1.1% | [3] 3.4%

Cc1cccc2c1CC(C)(C)N/C2=C\C(N)=O
inactive: [1] 1% | [2] 1% | [3] -3.4%

O=C(O)c1ccc(N2C(=O)/C(=C\c3ccccc3)N=C2c2ccccc2)cc1
inactive: [1] 1% | [2] -1.6% | [3] 4.4%

O=C(NCCCCCc1nc2ccccc2[nH]1)c1ccccc1Cl
inactive: [1] 1.4% | [2] 0.3% | [3] 3.6%

O=C(O)Cc1ccc(O)c(F)c1
inactive: [1] 2.3% | [2] -0.5% | [3] -3.6%

COc1ccc(CN(CCC(c2ccccc2)c2ccc(OC(C)C)cc2)C(=O)CCl)cc1OC (stereo unspecified)
inactive: [1] -3.8% | [2] 0.3% | [3] -6.4%

O=C(O)c1cccnc1
inactive: [1] 1.8% | [2] 2% | [3] 2.5%

C=CCNc1nc2c(c(=O)n(C)c(=O)n2C)n1CC(=C)C
inactive: [1] 3.1% | [2] 0.5% | [3] -0.3%

COc1cc(C)nc(-n2nc(C)cc2OC)n1
inactive: [1] 0.2% | [2] -1.5% | [3] -4.9%

CCOC(=O)[C@H]1O[C@@H]1C(=O)N[C@@H](CC(C)C)C(=O)NCCC(C)C
inactive: [1] 1.7% | [2] -1.4% | [3] -2.8%

O=C(/C=C/c1ccccc1)NCC1(c2ccccc2)CCOCC1
inactive: [1] -1.5% | [2] 0.4% | [3] 3%

Cc1c(CCOC(=O)CC23CC4CC(CC(C)(C4)C2)C3)sc[n+]1Cc1ccc([N+](=O)[O-])cc1
inactive: [1] -3.1% | [2] 1.6% | [3] -4.8%

Cn1cnc2c1c(=O)n(CC(O)CO)c(=O)n2C (stereo unspecified)
inactive: [1] -0.3% | [2] 0% | [3] -1.4%

COc1ccc(S(N)(=O)=O)cc1C(N)=O
inactive: [1] 1.6% | [2] 0.4% | [3] -0.3%

COc1ccc(C2NCCC3(O)CCCCC23)c(OC)c1OC (stereo unspecified)
inactive: [1] 4.3% | [2] -0.3% | [3] 4.4%

O=C(N/N=C\c1cc([N+](=O)[O-])ccc1N1CCOCC1)c1ccccn1
inactive: [1] -0.1% | [2] -1.3% | [3] 2.6%

O=C(CCNNC(=O)c1ccncc1)NCc1ccccc1
inactive: [1] 4.1% | [2] 0.9% | [3] 5.5%

COCCn1c(SCCOc2ccccc2)nc2ccccc2c1=O
inactive: [1] 1.6% | [2] -0.3% | [3] -1.1%

O=C(O)/C=C/c1ccc(O)c(O)c1
inactive: [1] -0.3% | [2] -0.4% | [3] -1.7%

O=C(O)c1ccccc1OCCOc1ccccc1
inactive: [1] 3.5% | [2] 2.5% | [3] 7.2%

CN1CCc2c(n(CC(O)CN(CCO)CCO)c3ccccc23)C1=O (stereo unspecified)
inactive: [1] -0.1% | [2] 0.2% | [3] -3.6%

Cc1ccc(S(=O)(=O)Oc2ccccc2/C=N/N=C(N)N)cc1
inactive: [1] 0.8% | [2] 1.3% | [3] -7.6%

Cc1coc2c1c(C)cc1oc(=O)c(Cc3ccccc3)c(C)c12
inactive: [1] 1.9% | [2] -0.5% | [3] -4.3%

COc1ccc(-c2nnc(-c3cc4c(ccc5ccccc54)oc3=O)o2)cc1
inactive: [1] -0.8% | [2] 0.4% | [3] -1.7%

Clc1cc(-c2ccc(/C=N/n3cnnc3)o2)ccc1Br
inactive: [1] -3.6% | [2] -0.3% | [3] 0.9%

CC(C)OC(=O)c1ccc(NC(=O)c2cncc(Br)c2)cc1
inactive: [1] -2.9% | [2] -0.1% | [3] 7.4%

CCn1c2ccccc2c2cc(CC(N)=O)ccc21
inactive: [1] -5.5% | [2] -0.6% | [3] -0.1%

CCOc1ccc2nc(NC(=O)NC3CCCCC3)sc2c1
inactive: [1] 0% | [2] -1.5% | [3] -3.9%

COc1ccc(-c2coc3cc(O)cc(O)c3c2=O)cc1
inactive: [1] 0.3% | [2] -0.7% | [3] 0.1%

OCC(O)CN1CCN(c2ccccc2)CC1 (stereo unspecified)
inactive: [1] 1.1% | [2] 0.8% | [3] -2.7%

COc1ccc(S(=O)(=O)NC(Cc2cnc[nH]2)C(=O)O)cc1 (stereo unspecified)
inactive: [1] 2.4% | [2] -0.6% | [3] -0.5%

CO/N=C(\C(=O)N[C@@H]1C(=O)N2C(C(=O)O)=C(COC(C)=O)CS[C@H]12)c1csc(N)n1 (stereo in doubt)
inactive: [1] 2.7% | [2] -1.1% | [3] -5.4%

COc1ccc(CCNC(=O)CC(c2ccccc2)c2cccc(C)c2O)cc1OC (stereo unspecified)
inactive: [1] -0.9% | [2] -0.9% | [3] 0.1%

O=C(OCCN1CCCC1)C1(c2ccccc2)CCCC1
inactive: [1] -3.9% | [2] -2.9% | [3] 2.6%

CC12CCC(C(=O)NCc3ccc4c(c3)OCO4)(CC1=O)C2(C)C (stereo unspecified)
inactive: [1] 1.9% | [2] 1.2% | [3] 4.8%

COc1ccccc1NC(=O)Cn1c(C)cc(=O)c2cccc(OC)c21
inactive: [1] -1.1% | [2] -0.9% | [3] -0.2%

CN(C)CCOC(c1ccccc1)c1ccccc1 (tested in a mixture with another compound)
inactive: [1] 1.8% | [2] -2.5% | [3] -6.7%

CCCN1CCC(NC(=O)Nc2ccc(Br)cc2)CC1
inactive: [1] 0.5% | [2] -1.7% | [3] -2%

CCOc1cccc(N2C(=O)CC(N(CCc3ccc(OC)c(OC)c3)C(=O)CC)C2=O)c1 (stereo unspecified)
inactive: [1] 4.3% | [2] 0.7% | [3] 0.4%

O=C(O)c1ccc(OCCn2ccnc2)cc1
inactive: [1] 2.9% | [2] -0.2% | [3] -0.6%

Cc1ccc(C(=O)Nc2ccc(O)cc2C(=O)O)cc1C
inactive: [1] 10.3% | [2] 2.6% | [3] 0.9%

CCc1cc(=O)oc2cc(OCC=C(C)C)ccc12
inactive: [1] 2% | [2] 0.5% | [3] 0.2%

C[n+]1ccccc1/C=N/O
inactive: [1] 2.2% and 2.6% | [2] 0.3% and 1.2% | [3] -1.8% and -6.4%

CCOC(=O)C1=C[C@]2(CC)CCCN3CCc4c(n1c1ccccc41)[C@@H]32
inactive: [1] 1.3% | [2] -0.9% | [3] -7.9%

COC(=O)c1ccc(NC(=O)c2ccccc2SC)cc1
inactive: [1] -4.7% | [2] -0.2% | [3] -5.4%
